Results on seven compounds are retold here after PubChem BioAssay (Tox21).

The nature of assay [1]: Nuclear factor erythroid 2-related factor 2/antioxidant responsive element (Nrf2/ARE) small molecule agonists: qHTS cell viability counter screen in human keratinocytes (AID 1919968; active = well fitted curve in the direction sought with a large enough effect in the repeat runs; an effect the other way counts as inactive or inconclusive; note: nearly all actives have a fitted effect of over 55% in size; note: potency is the fitted concentration of half-maximal effect). In outline: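 Viability counter-screen: KeratinoSens reporter cells, DMSO-delivered compounds, 23 h at 37 C, CellTiter-Fluor fluorescence.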
Assay [2] is described as follows: Nuclear factor erythroid 2-related factor 2/antioxidant responsive element (Nrf2/ARE) small molecule agonists: luciferase reporter gene qHTS assay in human keratinocytes (AID 1919969). Note: nearly all actives have a fitted effect of over 35% in size. Note: potency is the fitted concentration of half-maximal effect.
Assay [3] addresses Gonadotropin-releasing hormone receptor (Homo sapiens) (UniProt P30968). The assay can be described thus: Human gonadotropin-releasing hormone receptor (GnRHR) small molecule agonists, calcium flux assay in GnRHR-HEK293 cells (AID 1920063). Note: nearly all actives have a fitted effect of over 35% in size. An outline of the steps:
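Tox21-format agonist screen using human GnRHR-expressing HEK293 cells and a fluorescent calcium dye; kinetic 3-min fluorescence reading after compound addition, 15-point concentration series run in triplicate.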

Assay [4] deals with KiSS-1 receptor (Homo sapiens) (UniProt Q969F8). The assay can be described thus: Human kisspeptin (KISS1R) small molecule agonists, calcium flux assay in KISS1R-HEK293 cells (AID 1920064; active = well fitted curve in the direction sought with a large enough effect in the repeat runs; an effect the other way counts as inactive or inconclusive). In outline:
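Intracellular calcium mobilization in KISS1R-HEK293 cells was recorded by fluorescence (Ex/Em 480/540) for 3 min following compound addition to cells pre-loaded 1 h with calcium dye.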

Assay [5] in a line: G protein-coupled receptor (GPCR) small molecule agonists, calcium flux assay: HEK293 wild type cell line counter screen (AID 1920065). An outline of the steps: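 In this agonist-mode screen, ATP is the positive control and DMSO the vehicle. Cells grow 18 h before a 1 h dye incubation at 37 C; signal is taken at Ex/Em 480/540 over 3 min.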
Assay [6] can be described thus: p53 small molecule agonists, cell-based qHTS assay with rat liver microsomes (AID 1963578). In outline: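 Fluorescence from a beta-lactamase reporter under a p53 response element was measured after cells had been incubated 16 h at 37 C with test compound and rat liver microsomes plus NADPH (0.5 mg/mL final each).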
Assay [7] is described as follows: p53 small molecule agonists, cell-based qHTS assay with human liver microsomes: qHTS cell viability counter screen (AID 1963579). Note: nearly all actives have a fitted effect of over 45% in size. An outline of the steps: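 Seed p53RE-bla cells at 4,000 per well; incubate 5 h at 37 C; add compound, human liver microsomes and NADPH; incubate 16 h at 37 C; add CellTiter-Glo; after 30 min at room temperature, read luminescence.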

Assay [8] is described as follows: p53 small molecule agonists, cell-based qHTS assay with rat liver microsomes: qHTS cell viability counter screen (AID 1963580). Note: nearly all actives have a fitted effect of over 45% in size. Note: potency is the fitted concentration of half-maximal effect. An outline of the steps: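 Intracellular ATP, by CellTiter-Glo luminescence, defines viability. HCT-116 p53RE-bla cells, 4,000 per well, were compound-treated in the presence of rat liver microsomes and NADPH for 16 h at 37 C.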
Assay [9] can be described thus: p53 small molecule agonists, cell-based qHTS assay: qHTS cell viability counter screen (AID 1963581). Note: nearly all actives have a fitted effect of over 45% in size. An outline of the steps: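 Compounds are pinned onto HCT-116 p53RE-bla cells and left 16 h at 37 C. Following the reporter FRET read, ATP is quantified by CellTiter-Glo luminescence after 30 min at room temperature.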
Assay [10] can be described thus: p53 small molecule agonists, cell-based qHTS assay (AID 1963582; active = well fitted activation curve with a large enough effect in the signal ratio in the repeat runs, not every such curve was filed as active; the % refers to the signal ratio). In outline:
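Agonist activity was scored from beta-lactamase FRET fluorescence in p53RE-bla cells treated 16 h at 37 C with compounds in DMSO, substrate incubation being 2 h at room temperature.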

Assay [11] deals with 5-hydroxytryptamine receptor 2A (Homo sapiens) (UniProt P28223). The assay can be described thus: 5-hydroxytryptamine receptor 2A (HTR2A) small molecule agonists, cell-based qHTS assay (AID 1963587). Note: nearly all actives have a fitted effect of over 30% in size. An outline of the steps:
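Kinetic calcium-flux fluorescence (2 min, 1 sec intervals) after compound addition in agonist mode. HTR2A-CHO cells were cultured 18 h, then dye-loaded 1 h at 37 C.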

Assay [12] concerns the target Muscarinic acetylcholine receptor M1 (Homo sapiens) (UniProt P11229). The assay can be described thus: Cholinergic receptor muscarinic 1 (CHRM1) small molecule antagonists, cell-based qHTS assay (AID 1963588). Note: nearly all actives have a fitted effect of over 40% in size. Note: potency is the fitted concentration of half-maximal effect. In outline: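 CHRM1-CHO calcium-flux assay, antagonist mode. Cells were seeded 18 h, dye-loaded 1 h at 37 C and given compound for 5 min at RT, then acetylcholine was added at 50nM. FDSS fluorescence was read 3 min; 15 concentrations, three runs.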

Assay [13] shares this target. In words: Cholinergic receptor muscarinic 1 (CHRM1) small molecule agonists, cell-based qHTS assay (AID 1963589). Note: nearly all actives have a fitted effect of over 35% in size. In outline: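 Stable CHRM1-CHO cells (human receptor) were incubated 18 h, dye-loaded for 1 h at 37 C and exposed to test compounds for agonist activity, with calcium-dependent fluorescence followed kinetically.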
Assay [14] is described as follows: cAMP Responsive Elements (CRE) small molecule agonists, cell-based qHTS assay (AID 1963590). An outline of the steps:
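FRET-based beta-lactamase readout (LiveBLAzer B/G, 2 h RT) quantified CRE activation in HEK 293T CRE-bla cells after 3 h treatment with DMSO-dissolved compounds.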

A short description of assay [15]: cAMP Responsive Elements (CRE) small molecule antagonists, cell-based qHTS assay (AID 1963591; active = well fitted inhibition curve with a large enough effect in the signal ratio in the repeat runs, not every such curve was filed as active; the % refers to the signal ratio). In outline:
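qHTS in CRE-bla HEK 293T cells: compound in DMSO, then 0.25 uM NKH477 (final), 3 h at 37 °C/5% CO2; beta-lactamase FRET read-out after 2 h substrate incubation.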

Assay [16] addresses Beta-2 adrenergic receptor (Homo sapiens) (UniProt P07550). In words: Adrenergic beta2 receptor (ADRB2) small molecule antagonists, cell-based qHTS assay (AID 1963592). Note: nearly all actives have a fitted effect of over 50% in size. Note: potency is the fitted concentration of half-maximal effect. In outline:
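Cells (CHO, stable ADRB2 overexpression) incubated 18-20hr at 37C; compounds added from DMSO; agonist mix (1nM isoproterenol, 100uM IBMX, 25uM Ro-20-1724) added; 0.5hr RT; d2-cAMP and anti-cAMP-cryptate added; 1hr RT; 665/615 nm read.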

Assay [17] deals with D(2) dopamine receptor (Homo sapiens) (UniProt P14416). The assay can be described thus: Dopamine D2 receptor (DRD2) small molecule agonists, cell-based qHTS assay (AID 1963594). Note: nearly all actives have a fitted effect of over 35% in size. In outline:
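cAMP accumulation in DRD2-HEK293 cells measured by HTRF after 1 h detection; compounds added 10 min before NKH477 (200nM […]) forskolin-analogue stimulation, 30 min at room temperature, with Ro20-1724 present at 0.1 mM final.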

The target is the same in assay [18]. In words: Dopamine D2 receptor (DRD2) small molecule antagonists, cell-based qHTS assay (AID 1963595; active = well fitted inhibition curve with a large enough effect in the signal ratio in the repeat runs, with a control signal flat; the % refers to the signal ratio; note: potency is the fitted concentration of half-maximal effect). In outline: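 Antagonism was scored as restored cAMP in HEK293-DRD2 cells. These cells were stimulated with 200 nM NKH477 and 12 nM quinpirole for 30 min at room temperature, in the presence of 0.1 mM Ro20-1724.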
For assay [19], the target named is Beta-2 adrenergic receptor (Homo sapiens) (UniProt P07550). The assay can be described thus: Adrenergic beta2 receptor (ADRB2) small molecule agonists, cell-based qHTS assay (AID 1963593).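 Note: CHO cells stably overexpressing human ADRB2.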 In outline: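 CHO cells stably over-expressing ADRB2 were plated overnight at 37C, then dosed with compounds plus a stimulation mix containing 100uM IBMX and 25uM Ro-20-1724 for 0.5hr at room temperature. cAMP was measured by HTRF competition, 1hr.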
Chain of Beta-2 adrenergic receptor (Homo sapiens) (P07550 whole entry, looked up): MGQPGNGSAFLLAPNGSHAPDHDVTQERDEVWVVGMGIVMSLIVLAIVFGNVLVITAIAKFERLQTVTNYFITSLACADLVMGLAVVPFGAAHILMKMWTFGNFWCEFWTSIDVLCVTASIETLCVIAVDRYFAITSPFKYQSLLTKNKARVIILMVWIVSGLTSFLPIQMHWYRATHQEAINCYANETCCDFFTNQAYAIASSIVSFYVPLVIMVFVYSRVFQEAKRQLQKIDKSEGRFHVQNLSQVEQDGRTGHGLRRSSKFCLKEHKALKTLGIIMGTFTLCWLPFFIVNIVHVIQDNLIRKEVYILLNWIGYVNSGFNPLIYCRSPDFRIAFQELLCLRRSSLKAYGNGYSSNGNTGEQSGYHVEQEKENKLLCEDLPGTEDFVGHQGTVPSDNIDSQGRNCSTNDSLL

Assay [20] deals with 5-hydroxytryptamine receptor 2A (Homo sapiens) (UniProt P28223). The assay can be described thus: 5-hydroxytryptamine receptor 2A (HTR2A) small molecule antagonists, cell-based qHTS assay (AID 1963586). Note: nearly all actives have a fitted effect of over 45% in size. An outline of the steps: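 Antagonist-mode intracellular calcium assay: DOI (4 nM) added after 5 min compound pre-incubation at room temperature to dye-loaded HTR2A-CHO cells. Fluorescence followed for 3 min, sampled every second.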
Chain of 5-hydroxytryptamine receptor 2A (Homo sapiens) (P28223 whole entry, looked up): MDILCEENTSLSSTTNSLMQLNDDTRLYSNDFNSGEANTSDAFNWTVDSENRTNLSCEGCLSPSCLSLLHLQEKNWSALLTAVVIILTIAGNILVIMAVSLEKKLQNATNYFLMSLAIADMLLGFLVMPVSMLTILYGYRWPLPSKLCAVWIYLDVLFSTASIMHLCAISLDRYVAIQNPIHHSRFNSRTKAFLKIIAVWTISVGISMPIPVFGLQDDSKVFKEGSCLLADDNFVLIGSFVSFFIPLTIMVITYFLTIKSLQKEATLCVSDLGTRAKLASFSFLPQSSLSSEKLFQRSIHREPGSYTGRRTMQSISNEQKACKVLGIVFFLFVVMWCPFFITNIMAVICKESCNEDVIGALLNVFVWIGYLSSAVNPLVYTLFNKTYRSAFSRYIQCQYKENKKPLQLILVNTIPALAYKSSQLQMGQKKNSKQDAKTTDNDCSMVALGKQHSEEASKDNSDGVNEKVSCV

Inconclusive results are not listed. Active and inactive are the calls of the source. Unless noted, calls come from the whole dose curve.

Chain of Muscarinic acetylcholine receptor M1 (Homo sapiens) (P11229 whole entry, looked up): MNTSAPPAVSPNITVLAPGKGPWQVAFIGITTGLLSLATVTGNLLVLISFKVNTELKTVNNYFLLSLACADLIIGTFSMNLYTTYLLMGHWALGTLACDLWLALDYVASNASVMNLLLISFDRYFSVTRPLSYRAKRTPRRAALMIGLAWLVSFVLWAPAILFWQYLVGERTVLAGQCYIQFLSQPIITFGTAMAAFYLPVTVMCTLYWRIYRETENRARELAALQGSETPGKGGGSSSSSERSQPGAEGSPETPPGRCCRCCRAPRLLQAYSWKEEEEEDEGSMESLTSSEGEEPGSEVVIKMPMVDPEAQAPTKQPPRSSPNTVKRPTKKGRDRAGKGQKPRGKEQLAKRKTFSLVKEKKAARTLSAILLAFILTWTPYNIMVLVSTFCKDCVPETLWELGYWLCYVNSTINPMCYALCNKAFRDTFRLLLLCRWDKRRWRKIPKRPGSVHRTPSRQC
Chain of D(2) dopamine receptor (Homo sapiens) (P14416 whole entry, looked up): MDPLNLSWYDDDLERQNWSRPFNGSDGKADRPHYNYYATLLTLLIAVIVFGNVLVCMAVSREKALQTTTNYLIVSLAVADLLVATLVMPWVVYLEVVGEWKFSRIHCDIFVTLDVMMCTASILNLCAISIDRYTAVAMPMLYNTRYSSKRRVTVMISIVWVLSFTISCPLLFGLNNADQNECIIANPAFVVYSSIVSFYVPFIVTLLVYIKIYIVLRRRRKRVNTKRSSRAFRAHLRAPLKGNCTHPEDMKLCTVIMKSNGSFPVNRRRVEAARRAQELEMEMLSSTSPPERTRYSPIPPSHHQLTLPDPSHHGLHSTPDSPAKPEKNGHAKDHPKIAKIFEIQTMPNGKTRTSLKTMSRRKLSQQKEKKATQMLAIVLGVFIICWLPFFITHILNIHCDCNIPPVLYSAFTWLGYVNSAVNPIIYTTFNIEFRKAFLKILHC
Chain of KiSS-1 receptor (Homo sapiens) (Q969F8 whole entry, looked up): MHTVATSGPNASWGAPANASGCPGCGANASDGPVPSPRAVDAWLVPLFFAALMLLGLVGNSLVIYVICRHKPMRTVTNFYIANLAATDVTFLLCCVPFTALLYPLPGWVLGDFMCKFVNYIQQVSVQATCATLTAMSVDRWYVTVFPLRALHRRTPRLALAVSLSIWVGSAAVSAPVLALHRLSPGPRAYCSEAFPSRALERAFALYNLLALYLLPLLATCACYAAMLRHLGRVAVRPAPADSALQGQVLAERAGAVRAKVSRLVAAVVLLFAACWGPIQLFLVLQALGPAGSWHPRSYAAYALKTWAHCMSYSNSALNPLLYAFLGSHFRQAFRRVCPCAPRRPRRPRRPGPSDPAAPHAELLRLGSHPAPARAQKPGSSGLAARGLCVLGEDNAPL
Chain of Gonadotropin-releasing hormone receptor (Homo sapiens) (P30968 whole entry, looked up): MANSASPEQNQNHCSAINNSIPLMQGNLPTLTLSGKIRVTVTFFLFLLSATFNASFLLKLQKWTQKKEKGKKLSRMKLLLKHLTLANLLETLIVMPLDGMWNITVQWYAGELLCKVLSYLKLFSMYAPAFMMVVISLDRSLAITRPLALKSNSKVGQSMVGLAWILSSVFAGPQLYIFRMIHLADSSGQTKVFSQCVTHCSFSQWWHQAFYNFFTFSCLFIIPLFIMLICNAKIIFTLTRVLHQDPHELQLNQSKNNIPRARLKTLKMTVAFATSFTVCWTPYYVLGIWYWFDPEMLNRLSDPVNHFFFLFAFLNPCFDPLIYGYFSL

On to `CC/C(C)=N\O[Si](C)(O/N=C(\C)CC)O/N=C(\C)CC`, for which the Potency entry in [1], in assay [2], in assay [3], in assay [4], in assay [5] and in [6] was “inactive” in each case. The Potency entry in assay [7], in [8], in assay [9], in assay [10], in assay [11] and in assay [13] was “inactive” each time. Moreover, the Potency result in [14], in [15], in [16], in assay [17] and in assay [18] was “inactive” throughout. Further, the Potency in assay [12] was 3.39 µM (active).
`CCNC(=O)/C=C/c1cccc(Br)c1`: the Potency entry in [1], in assay [2], in assay [3], in assay [4], in assay [5] and in [6] was “inactive” throughout. Also, the Potency result in [7], in assay [8], in assay [9], in [10], in assay [11] and in [12] was “inactive” each time. Further, the Potency entry in assay [13], in assay [14], in [15], in assay [16], in [19] and in assay [17] was “inactive” throughout. Moreover, the Potency result in assay [18] is “inactive”.
As to `COCCc1ccc(OCC2CO2)cc1` (stereo unspecified), the Potency entry in [1], in assay [2], in [3], in assay [4], in assay [5] and in [6] was “inactive” throughout. The Potency entry in assay [7], in assay [8], in [9], in [20], in [11] and in assay [12] was “inactive” in each case. Moreover, the Potency entry in assay [13], in [14], in assay [16] and in assay [19] was “inactive” throughout.
For `CN1CCN(c2ccccc2/C=C2\SCCN(c3ccc(Cl)c(Cl)c3)C2=O)CC1`, the Potency is 43.3 µM (active) in assay [1]; 45.8 µM (active) in assay [8]; 7.48 µM (active) in [12]; 0.77 µM (active) in assay [16]; 54.5 µM (active) in [18]. Also, the Potency result in [2], in assay [3], in [4], in assay [5], in assay [6] and in [7] was “inactive” in each case. The Potency entry in [9], in [10], in [20], in [13], in [14] and in assay [15] was “inactive” in each case.
Consider `Cc1cc(NC(=O)C(=O)O)cc(C)c1Oc1ccc(O)c2c1CCC2`, for which the Potency result in [1], in assay [2], in assay [3], in assay [4], in assay [5] and in assay [6] was “inactive” each time. The Potency result in assay [7], in assay [8], in assay [9], in assay [10], in assay [20] and in [11] was “inactive” each time. For the same compound, the Potency entry in assay [12], in assay [13], in assay [14], in [16] and in [18] was “inactive” throughout.
With `COc1ccc2c(c1)c(CC(=O)OC/C=C(\C)CC/C=C(\C)CCC=C(C)C)c(C)n2C(=O)c1ccc(Cl)cc1`, the Potency entry in assay [1], in [2], in [3], in assay [4], in assay [5] and in [6] was “inactive” throughout. Moreover, the Potency result in [7], in assay [8], in assay [9], in [10], in assay [11] and in assay [12] was “inactive” each time. The Potency entry in assay [13], in assay [14], in [15], in [16], in [19] and in assay [17] was “inactive” throughout. Further, the Potency entry in assay [18] is “inactive”.
`CCCCCC=CCC=CCCCCCCCC(=O)OCC`: the Potency result in [1], in [3], in [4], in assay [5], in assay [6] and in assay [7] was “inactive” in each case. In addition, the Potency result in assay [8], in assay [9], in [10], in [20], in [11] and in [12] was “inactive” in each case. For the same compound, the Potency entry in assay [13] and in assay [16] was “inactive” each time. The Potency in [2] is 29.8 µM (active).
